Rows were chosen to be rich in hits. Some 3.5% of all compounds tested hit in one or more screens of this group.
Pf apPOL inh: Pf-apPOL DNA polymerase inhibition; Recombinant Pf-apPOL, molecular beacon fluorescence, 1.5 h; hit rate 0.25% among 210,000; inhibition, % at 10 µM; AID 1794808
mHTT CaM bind: mHTT-calmodulin interaction abrogation; AlphaScreen His-mHTT/GST-CaM binding, luminescence; inhibition, % at 15 µM; hit rate 3.6% among 190,000; AID 1671202;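 note: 0% = both proteins with DMSO and 100% = one protein alone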
Target sequence (P42858 whole entry, looked up, stated change not applied): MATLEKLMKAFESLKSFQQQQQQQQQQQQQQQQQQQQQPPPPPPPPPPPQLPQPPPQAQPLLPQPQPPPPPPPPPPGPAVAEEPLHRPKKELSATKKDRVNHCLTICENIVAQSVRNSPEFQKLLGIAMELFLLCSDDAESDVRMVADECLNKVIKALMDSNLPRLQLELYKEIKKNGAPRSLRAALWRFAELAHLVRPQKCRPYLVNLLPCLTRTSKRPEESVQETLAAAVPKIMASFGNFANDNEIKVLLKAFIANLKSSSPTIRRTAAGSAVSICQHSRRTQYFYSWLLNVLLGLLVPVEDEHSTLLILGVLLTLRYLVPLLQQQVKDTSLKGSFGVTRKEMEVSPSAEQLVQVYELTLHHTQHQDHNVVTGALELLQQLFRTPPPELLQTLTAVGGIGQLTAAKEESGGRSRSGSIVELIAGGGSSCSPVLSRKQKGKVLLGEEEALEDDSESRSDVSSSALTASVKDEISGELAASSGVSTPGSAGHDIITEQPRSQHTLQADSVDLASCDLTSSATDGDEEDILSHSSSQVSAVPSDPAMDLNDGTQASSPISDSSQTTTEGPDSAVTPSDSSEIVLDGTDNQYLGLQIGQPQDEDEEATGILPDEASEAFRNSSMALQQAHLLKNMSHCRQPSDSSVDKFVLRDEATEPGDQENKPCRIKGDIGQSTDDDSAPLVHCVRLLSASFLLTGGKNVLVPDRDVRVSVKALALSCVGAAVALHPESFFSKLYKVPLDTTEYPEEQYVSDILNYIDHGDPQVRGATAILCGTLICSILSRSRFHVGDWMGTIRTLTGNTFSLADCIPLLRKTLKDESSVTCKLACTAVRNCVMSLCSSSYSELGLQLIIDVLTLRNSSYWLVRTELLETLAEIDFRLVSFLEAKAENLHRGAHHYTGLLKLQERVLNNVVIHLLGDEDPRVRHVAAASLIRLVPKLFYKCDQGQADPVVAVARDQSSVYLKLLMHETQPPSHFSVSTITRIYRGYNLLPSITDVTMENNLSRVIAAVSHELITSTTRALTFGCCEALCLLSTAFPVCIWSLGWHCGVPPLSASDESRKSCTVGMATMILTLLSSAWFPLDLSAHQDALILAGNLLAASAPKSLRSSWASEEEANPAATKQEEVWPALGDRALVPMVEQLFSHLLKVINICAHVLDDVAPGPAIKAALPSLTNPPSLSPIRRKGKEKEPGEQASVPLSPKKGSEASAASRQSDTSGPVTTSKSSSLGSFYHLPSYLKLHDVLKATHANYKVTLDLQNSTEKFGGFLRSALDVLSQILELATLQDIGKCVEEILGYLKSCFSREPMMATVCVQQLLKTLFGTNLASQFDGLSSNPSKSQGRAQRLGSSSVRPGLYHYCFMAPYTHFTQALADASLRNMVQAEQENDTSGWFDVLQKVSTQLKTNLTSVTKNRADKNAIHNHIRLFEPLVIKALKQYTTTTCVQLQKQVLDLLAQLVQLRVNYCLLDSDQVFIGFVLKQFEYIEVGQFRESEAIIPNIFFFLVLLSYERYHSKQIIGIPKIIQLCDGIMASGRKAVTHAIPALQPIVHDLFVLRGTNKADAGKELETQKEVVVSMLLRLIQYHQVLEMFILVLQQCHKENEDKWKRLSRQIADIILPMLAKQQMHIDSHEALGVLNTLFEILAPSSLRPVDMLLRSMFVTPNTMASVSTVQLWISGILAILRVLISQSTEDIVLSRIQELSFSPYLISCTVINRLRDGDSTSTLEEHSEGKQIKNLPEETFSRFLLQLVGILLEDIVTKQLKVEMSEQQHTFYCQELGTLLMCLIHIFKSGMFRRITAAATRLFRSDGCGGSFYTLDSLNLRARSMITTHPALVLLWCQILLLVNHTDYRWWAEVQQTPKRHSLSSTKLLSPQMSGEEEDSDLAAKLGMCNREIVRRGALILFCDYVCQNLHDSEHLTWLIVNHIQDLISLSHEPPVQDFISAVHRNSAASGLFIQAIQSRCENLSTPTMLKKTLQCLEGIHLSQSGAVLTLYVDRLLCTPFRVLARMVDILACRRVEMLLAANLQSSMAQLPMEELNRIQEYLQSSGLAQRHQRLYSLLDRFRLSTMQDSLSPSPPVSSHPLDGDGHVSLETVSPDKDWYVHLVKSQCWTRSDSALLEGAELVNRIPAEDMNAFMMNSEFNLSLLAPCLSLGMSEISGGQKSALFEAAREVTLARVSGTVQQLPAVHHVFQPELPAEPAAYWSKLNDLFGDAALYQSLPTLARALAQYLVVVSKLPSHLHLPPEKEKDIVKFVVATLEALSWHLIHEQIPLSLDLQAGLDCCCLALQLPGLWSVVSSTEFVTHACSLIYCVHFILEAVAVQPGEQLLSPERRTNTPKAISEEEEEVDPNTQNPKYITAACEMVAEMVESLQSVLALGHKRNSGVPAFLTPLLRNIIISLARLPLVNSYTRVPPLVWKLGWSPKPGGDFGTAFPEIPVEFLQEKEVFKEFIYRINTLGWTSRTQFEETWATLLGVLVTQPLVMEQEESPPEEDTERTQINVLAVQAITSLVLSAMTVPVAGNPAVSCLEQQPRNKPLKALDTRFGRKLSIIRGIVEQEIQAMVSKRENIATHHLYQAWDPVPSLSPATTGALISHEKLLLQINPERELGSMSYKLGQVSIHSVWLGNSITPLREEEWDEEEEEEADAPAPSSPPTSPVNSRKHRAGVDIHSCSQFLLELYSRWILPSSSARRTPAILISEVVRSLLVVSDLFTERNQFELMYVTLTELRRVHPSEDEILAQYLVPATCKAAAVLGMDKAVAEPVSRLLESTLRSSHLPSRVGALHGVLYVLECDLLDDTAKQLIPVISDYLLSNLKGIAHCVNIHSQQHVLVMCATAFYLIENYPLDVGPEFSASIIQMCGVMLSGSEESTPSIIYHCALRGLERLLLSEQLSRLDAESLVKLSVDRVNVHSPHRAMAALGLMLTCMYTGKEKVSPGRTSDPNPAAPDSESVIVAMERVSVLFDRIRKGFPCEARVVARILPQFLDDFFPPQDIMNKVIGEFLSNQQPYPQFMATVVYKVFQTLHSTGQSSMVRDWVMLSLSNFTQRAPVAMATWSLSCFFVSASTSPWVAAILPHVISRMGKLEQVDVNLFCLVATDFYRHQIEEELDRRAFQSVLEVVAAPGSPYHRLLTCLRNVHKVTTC
* = called active by the depositor; x = not tested or not shown. Cut-off read from the data, not from the text of the source: active = inhibition above about 50%; inactive = the rest.

SMILES | Pf apPOL inh | mHTT CaM bind
CCOc1ccc(-n2c(SCC(=O)NCC3CCCO3)nc3n[nH]c(C)c3c2=N)cc1 (centres undefined) | -1 | 9
CC1CN(C(=O)c2ccccc2F)CCN1C(=O)c1ccccc1F (centres undefined) | -2 | -3
Fc1ccc(-c2n[nH]c(C3CCN(Cc4ccoc4)CC3)n2)cc1 | 1 | -3
OCCCn1c(-c2ccccc2)csc1=Nc1cccc(Cl)c1 | -5 | 92*
Cn1c(=O)c2c(-c3ccccc3)n(-c3ccccc3O)cc2n(C)c1=O | -1 | 9
N#CC1=C(N)OC2=C(CC/C2=C\c2cccc(F)c2)C1c1cccc(F)c1 (centres undefined) | -3 | 94*
O=C(CN1CCC2(CC1)N=C(c1cccc(F)c1)C(=O)N2)Nc1ccc(Cl)cc1 | 3 | 17
Cc1ccc(C2C3CCCC=C3C(C#N)=C(N)C2(C#N)C#N)cc1 (centres undefined) | 0 | 20
COc1cc(C2Nc3c(F)cccc3C3C=CCC32)cc(Br)c1OC (centres undefined) | -5 | 0
O=C(Nc1ccc2c(c1)OCO2)n1ncc2cc(Cl)ccc21 | 0 | 1
O=C(c1ccccc1)N1CCC(CCNS(=O)(=O)c2ccccc2)CC1 | 1 | 50*
COc1ccc(C2CC(c3ccccc3Cl)Nc3nc(N)nn32)cc1OC (centres undefined) | -6 | 26
COc1ccccc1Nc1nc(-c2sc(N)nc2C)cs1 | -1 | 74*
CCCc1nnc(NC(=O)C(CC)Sc2nnnn2-c2ccccc2)s1 (centres undefined) | -3 | -2
OCc1nc2ccccc2n1CC(O)COc1ccc(Br)cc1 (centres undefined) | 2 | 73*
Cc1ccc(NCC(O)Cn2c(C)c(C)c3ccccc32)cc1C (centres undefined) | -2 | 71*
O=C(c1c[nH]c2ncccc12)N1CCCC1 | 28 | 9
O=C1CC(=C2C(=O)c3ccccc3C2=O)c2ccccc21 | x | 86*
COc1ccc(-c2csc(NC(=O)c3ccccc3)n2)cc1C | 0 | -1
CCOc1ccccc1N1CCN(C(=O)c2cccc(C)c2)C(C)C1=O (centres undefined) | -2 | 6
CCOc1ccc2c(c1)-c1c(ssc1=S)C(C)(C)N2C | x | 97*
CC(C)Cc1nn2c(N)c(C=C3C=Nc4ccccc43)c(=O)nc2s1 | -15 | 11
Cc1ccc(NC(=O)N2CCn3c(C)ccc3C2C(C)C)cc1C (centres undefined) | -4 | 6
COCCn1cc2c3c(cccc31)CN(C(=O)c1cc(F)cc(F)c1)CC2 | -4 | 12
C=C(C)Cn1c(SCC(=O)O)nnc1-c1ccc([N+](=O)[O-])cc1 | 0 | -1
SMILES | Pf apPOL inh | mHTT CaM bind
O=C(Nc1nc2c(s1)CN(C(=O)c1cnn(-c3ccccc3)n1)CC2)c1ccco1 | 6 | 53*
CCCn1cc(C2=CCN(C(=O)NCc3ccccc3)CC2)c2cccnc21 | -6 | 32
Fc1ccc(C2=CC(c3ccc(F)cc3)n3ncnc3N2)cc1 (centres undefined) | -4 | -2
Cc1cccc(C(=O)Nc2ccc3ncccc3c2)c1 | -6 | -5
CC(C)c1noc(C2CCCCN2CC(=O)Nc2ccccn2)n1 (centres undefined) | -1 | -3
COc1ccc(OC)c(NC(=O)C(C)N2C(=O)c3ccccc3C2=O)c1 (centres undefined) | -1 | -2
O=Cc1ccc(-c2cc(Cl)cc(Cl)c2)o1 | 15 | 12
COc1ccc(CCCC(=O)O)cc1C | 63* | 2
Fc1cccc(NCc2ccco2)c1 | 2 | 14
Cc1ccc(S(=O)(=O)N2CCSC2c2ccccc2Cl)c(C)c1 (centres undefined) | -4 | -55
CC1=C(C(=O)Nc2cccnc2)C(c2ccccn2)n2ncnc2N1 (centres undefined) | 1 | -6
Oc1ccc(Cl)cc1C1=NNC(c2ccc3c(c2)OCCO3)C1 (centres undefined) | -3 | 63*
Nc1ccc(C(=O)Nc2ccccc2)c(N)c1 | -12 | 95*
CN(C)c1ccc(NC2=C(n3nnc4ccccc43)C(=O)c3ccccc3C2=O)cc1 | -9 | 51*
O=C(CSc1nnc(NC(=O)c2ccccc2Br)s1)Nc1ccccc1 | -4 | -14
COc1ccccc1Nc1c([N+](=O)[O-])c(=O)oc2ccccc12 | 2 | 10
c1ccc2c(c1)nnn2CCSCCn1nnc2ccccc21 | 5 | 1
Cc1ccc2cc3cc(C(=O)Nc4ccc(F)cc4)oc3nc2c1 | -10 | 0
CC(C)(C)c1ccc(OCC(=O)Nc2ccc3oc(-c4ccncc4)nc3c2)cc1 | 68* | 3
Cc1ccccc1CNC(=O)C1(C)Cc2ccccc2C(=O)N1CC(C)C (centres undefined) | -3 | -10
Cc1ccc(C2C(=C(O)c3ccccc3)C(=O)C(=O)N2CCN(C)C)cc1 (centres undefined) | -8 | 4
O=C(Nc1cccc(Cl)c1)c1cccc(Br)c1 | -2 | -40

From PubChem BioAssay
